In PubChem BioAssay (NCI):
Where “and” joins values, the source holds several entries; their conditions need not be identical. Identical values can stand only once. The panel holds about 83,000 compounds, 20% with a hit somewhere; the sample as a whole holds those more often.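 Values shown are percent growth following 48 h exposure of cells in 96-well plates to a single concentration of compound; below 10 was considered active.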 Calls of active or inactive are those of the source.

What was measured:
Assay in all cases: NCI-60 one-dose screen, 48 h (100 = growth as untreated, 0 = no growth, -100 = all killed)
SR leukemia = conditions: 10 µM unless noted
RPMI-8226 leukemia = system: RPMI-8226 leukemia
OVCAR-8 ovarian = system: OVCAR-8 ovarian
OVCAR-4 ovarian = system: OVCAR-4 ovarian
SK-OV-3 ovarian = system: SK-OV-3 ovarian
IGROV1 ovarian = system: IGROV1 ovarian
OVCAR-3 ovarian = conditions: 10 µM unless noted
HS 578T breast = system: HS 578T breast
NCI/ADR-RES ovarian = system: NCI/ADR-RES ovarian
OVCAR-5 ovarian = system: OVCAR-5 ovarian

Measured: growth

COc1cc(C2c3cc4c(cc3C(OC(=O)C[n+]3ccccc3)C3COC(=O)C23)OCO4)cc(OC)c1OC (stereo not drawn)
active: OVCAR-3 ovarian -57.7% | NCI/ADR-RES ovarian; 10 µM unless noted -3.91%
inactive: SR leukemia 11.5% | RPMI-8226 leukemia; 10 µM unless noted 36.2% | OVCAR-8 ovarian; 10 µM unless noted 14.7% | OVCAR-4 ovarian; 10 µM unless noted 41.5% | SK-OV-3 ovarian; 10 µM unless noted 33% | IGROV1 ovarian; 10 µM unless noted 16.5% | HS 578T breast; 10 µM unless noted 34.7%

O=C(O)COc1ccccc1F
inactive: SR leukemia 99.5% | RPMI-8226 leukemia; 10 µM unless noted 98.4% | OVCAR-8 ovarian; 10 µM unless noted 116% | OVCAR-4 ovarian; 10 µM unless noted 111% | SK-OV-3 ovarian; 10 µM unless noted 119% | IGROV1 ovarian; 10 µM unless noted 105% | OVCAR-3 ovarian 108% | HS 578T breast; 10 µM unless noted 101% | NCI/ADR-RES ovarian; 10 µM unless noted 114%

CS/C(=C\c1ccc(C(=O)c2ccc(C)cc2)n1C)S(C)=O (stereo not drawn)
inactive: RPMI-8226 leukemia; 10 µM 70.2% | RPMI-8226 leukemia; 100 µM 56.9% | OVCAR-8 ovarian; 10 µM 91% | OVCAR-8 ovarian; 100 µM 82.3% | OVCAR-5 ovarian; 10 µM 105% | OVCAR-5 ovarian; 100 µM 102% | OVCAR-4 ovarian; 10 µM 89% | OVCAR-4 ovarian; 100 µM 69.2% | SK-OV-3 ovarian; 10 µM 103% | SK-OV-3 ovarian; 100 µM 87.6% | IGROV1 ovarian; 10 µM 93.2% | IGROV1 ovarian; 100 µM 82.9% | HS 578T breast; 10 µM 91.2% | HS 578T breast; 100 µM 90.6% | NCI/ADR-RES ovarian; 10 µM 76.8% | NCI/ADR-RES ovarian; 100 µM 52.7%

Cc1cc(Cl)nc(Nc2ccccc2)n1
inactive: RPMI-8226 leukemia; 10 µM unless noted 117% | OVCAR-8 ovarian; 10 µM unless noted 102% | OVCAR-5 ovarian; 10 µM unless noted 103% | OVCAR-4 ovarian; 10 µM unless noted 100% | SK-OV-3 ovarian; 10 µM unless noted 102% | IGROV1 ovarian; 10 µM unless noted 100% | OVCAR-3 ovarian 95.5% | HS 578T breast; 10 µM unless noted 99.6% | NCI/ADR-RES ovarian; 10 µM unless noted 100%

CCCCNC(=O)c1ccccc1C
inactive: SR leukemia 85.3% | RPMI-8226 leukemia; 10 µM unless noted 99.7% | OVCAR-8 ovarian; 10 µM unless noted 107% | SK-OV-3 ovarian; 10 µM unless noted 97.3% | OVCAR-3 ovarian 105% | HS 578T breast; 10 µM unless noted 104% | NCI/ADR-RES ovarian; 10 µM unless noted 99.3%

COc1cc2c(cc1O)C(=O)CCCC2
inactive: SR leukemia 102% | RPMI-8226 leukemia; 10 µM unless noted 104% | OVCAR-8 ovarian; 10 µM unless noted 117% | OVCAR-4 ovarian; 10 µM unless noted 93.6% | SK-OV-3 ovarian; 10 µM unless noted 108% | IGROV1 ovarian; 10 µM unless noted 64.7% | OVCAR-3 ovarian 101% | HS 578T breast; 10 µM unless noted 110% | NCI/ADR-RES ovarian; 10 µM unless noted 94.5%

CC(=O)Oc1ccc(C(c2ccc(OC(C)=O)cc2)c2ccccn2)cc1
inactive: SR leukemia 95.1% and 98% | RPMI-8226 leukemia; 10 µM unless noted 82.9% and 104% | OVCAR-8 ovarian; 10 µM unless noted 48.7% | OVCAR-5 ovarian; 10 µM unless noted 109% and 27% | SK-OV-3 ovarian; 10 µM unless noted 119% | IGROV1 ovarian; 10 µM unless noted 69% and 79.3% | NCI/ADR-RES ovarian; 10 µM unless noted 49.9% and 34.3%

C/C(CC(C)C)=N/NC(N)=S
inactive: SR leukemia 90.9% | RPMI-8226 leukemia; 10 µM unless noted 73.7% | OVCAR-8 ovarian; 10 µM unless noted 69% | OVCAR-4 ovarian; 10 µM unless noted 72.2% | SK-OV-3 ovarian; 10 µM unless noted 105% | IGROV1 ovarian; 10 µM unless noted 97.4% | OVCAR-3 ovarian 48.1% | HS 578T breast; 10 µM unless noted 96.8% | NCI/ADR-RES ovarian; 10 µM unless noted 46.7%

NCCCCCC(=O)O
inactive: SR leukemia 108% and 79.8% and 111% | RPMI-8226 leukemia; 10 µM unless noted 99.6% and 94.5% | OVCAR-8 ovarian; 10 µM unless noted 103% [middle of 4 runs] | OVCAR-5 ovarian; 10 µM unless noted 98.2% [middle of 4 runs] | SK-OV-3 ovarian; 10 µM unless noted 103% [middle of 4 runs] | HS 578T breast; 10 µM unless noted 110% [middle of 4 runs] | NCI/ADR-RES ovarian; 10 µM unless noted 109% [middle of 4 runs]

O=C(O)c1ccc2c3ccc(C(=O)O)c4c(C(=O)O)ccc(c5ccc(C(=O)O)c1c25)c43
inactive: SR leukemia 104% | RPMI-8226 leukemia; 10 µM unless noted 135% | OVCAR-8 ovarian; 10 µM unless noted 98% | OVCAR-4 ovarian; 10 µM unless noted 103% | SK-OV-3 ovarian; 10 µM unless noted 107% | IGROV1 ovarian; 10 µM unless noted 42.4% | OVCAR-3 ovarian 101% | NCI/ADR-RES ovarian; 10 µM unless noted 114%

COc1ccc(CCO)cc1
inactive: SR leukemia 75.6% | RPMI-8226 leukemia; 10 µM unless noted 110% | OVCAR-8 ovarian; 10 µM unless noted 101% | OVCAR-5 ovarian; 10 µM unless noted 103% | SK-OV-3 ovarian; 10 µM unless noted 109% | OVCAR-3 ovarian 111% | HS 578T breast; 10 µM unless noted 98.2% | NCI/ADR-RES ovarian; 10 µM unless noted 108%
